About 2,000 (36%) of roughly 5,500 compounds were called active. Not shown: some 18% with an inconclusive outcome. Cut-off read from the data, not from the text of the source: active = normalized growth mostly below about 0.91 (no sharp cut-off); inconclusive = no clear call, values can overlap the other calls; inactive = mostly above about 0.92. The list shows a part of the results.
Assay: chemical genetic growth profiling, strain panel (AID 1159580);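 note: tested at 20 µM; growth read once vehicle control cultures reached saturation at 30 °C; 1 = growth at the plate median or of vehicle wells; lower values mean less growth of the strain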
Conditions: S. cerevisiae deletion strains, growth OD

Measured: normalized growth

C[C@]12N[C@H](Cc3ccccc31)c1ccccc12
inactive: locus YAL040C, strain CLN3, active compounds read low 1.04 | locus YCL061C, strain MRC1 (second series), active compounds read low 0.988 | locus YDR150W, strain NUM1, active compounds read low 1 | locus YDR363W, strain ESC2, active compounds read low 0.953 | locus YER002W, strain NOP16, active compounds read low 0.964 | locus YGR078C, strain PAC10, active compounds read low 0.973 | locus YMR307W, strain GAS1, active compounds read low 1 | locus YNL128W, strain TEP1, active compounds read low 0.992 | locus YNL153C, strain GIM3, active compounds read low 0.978 | locus YNL175C, strain NOP13, active compounds read low 0.98 | locus YNL197C, strain WHI3, active compounds read low 0.957 | locus YNL224C, strain SQS1, active compounds read low 0.979 | locus YOR083W, strain WHI5 (second series), active compounds read low 0.995

O=C(CCn1c(=O)oc2ccccc21)Sc1ccc(Cl)cc1Cl
active: locus YBR160W, strain CDC28, active compounds read low 0.895 | locus YDL028C, strain MPS1, active compounds read low 0.884 | locus YDL214C, strain PRR2, active compounds read low 0.359 | locus YDR054C, strain cdc34, active compounds read low 0.748 | locus YDR477W, strain SNF1, active compounds read low 0.222 | locus YER123W, strain YCK3, active compounds read low 0.278 | locus YER133W, strain GLC7, active compounds read low 0.435 | locus YFR019W, strain FAB1, active compounds read low 0.311 | locus YGR040W, strain KSS1, active compounds read low 0.289 | locus YGR052W, strain FMP48, active compounds read low 0.306 | locus YGR092W, strain DBF2, active compounds read low 0.164 | locus YHR030C, strain SLT2, active compounds read low 0.149 | locus YHR079C, strain IRE1, active compounds read low 0.253 | locus YHR082C, strain KSP1, active compounds read low 0.281 | locus YHR205W, strain SCH9, active compounds read low 0.286 | locus YJL095W, strain BCK1, active compounds read low 0.229 | locus YJL157C, strain FAR1, active compounds read low 0.503 | locus YJR066W, strain TOR1 (second series), active compounds read low 0.197 | locus YJR066W, strain TOR1, active compounds read low 0.227 | locus YKL048C, strain ELM1, active compounds read low 0.745 | locus YKL067W, strain YNK1, active compounds read low 0.597 | locus YKL101W, strain HSL1, active compounds read low 0.433 | locus YKL203C, strain TOR2, active compounds read low 0.348 | locus YLR113W, strain HOG1, active compounds read low 0.221 | locus YLR133W, strain CKI1, active compounds read low 0.387 | locus YLR403W, strain SFP1, active compounds read low 0.205 | locus YML070W, strain DAK1, active compounds read low 0.519 | locus YMR205C, strain PFK2 (second series), active compounds read low 0.662 | locus YMR277W, strain FCP1, active compounds read low 0.873 | locus YNL020C, strain ARK1, active compounds read low 0.383 | locus YNL183C, strain NPR1, active compounds read low 0.249 | locus YNL307C, strain MCK1 (second series), active compounds read low 0.196 | locus YOL136C, strain PFK27, active compounds read low 0.45 | locus YOR061W, strain CKA2, active compounds read low 0.334 | locus YOR231W, strain MKK1, active compounds read low 0.251 | locus YPL031C, strain PHO85, active compounds read low 0.342 | locus YPL153C, strain RAD53, active compounds read low 0.216 | locus YPL204W, strain HRR25, active compounds read low 0.402 | locus YPL256C, strain CLN2, active compounds read low 0.255
inactive: locus YAR019C, strain CDC15, active compounds read low 0.894 | locus YBL105C, strain PKC1, active compounds read low 0.935 | locus YBR135W, strain CKS1, active compounds read low 0.914 | locus YBR136W, strain MEC1, active compounds read low 0.913 | locus YDL017W, strain CDC7, active compounds read low 0.942 | locus YDL101C, strain DUN1, active compounds read low 0.971 | locus YDL108W, strain KIN28, active compounds read low 0.897 | locus YDL132W, strain cdc53, active compounds read low 0.9 | locus YDR052C, strain DBF4, active compounds read low 0.936 | locus YDR226W, strain ADK1, active compounds read low 0.899 | locus YFL009W, strain cdc4, active compounds read low 0.905 | locus YFL029C, strain CAK1, active compounds read low 0.878 | locus YFR003C, strain YPI1, active compounds read low 0.917 | locus YFR028C, strain CDC14, active compounds read low 0.914 | locus YIL147C, strain SLN1, active compounds read low 0.92 | locus YJL128C, strain PBS2, active compounds read low 0.907 | locus YJR016C, strain ILV3, active compounds read low 0.915 | locus YKL193C, strain SDS22, active compounds read low 0.903 | locus YMR001C, strain CDC5, active compounds read low 0.911 | locus YNL006W, strain LST8, active compounds read low 0.91 | locus YNL161W, strain CBK1, active compounds read low 0.923 | locus YNL207W, strain RIO2, active compounds read low 0.908 | locus YNL222W, strain SSU72, active compounds read low 0.892 | locus YOL078W, strain AVO1, active compounds read low 0.918 | locus YOR329C, strain SCD5, active compounds read low 0.936 | locus YPL209C, strain IPL1, active compounds read low 0.922 | locus YPR025C, strain CCL1, active compounds read low 0.923 | locus YPR106W, strain ISR1, active compounds read low 0.944 | locus YPR111W, strain DBF20, active compounds read low 0.92 | strain NNK1, active compounds read low 0.935 | strain TSCII, active compounds read low 0.898
